GDH-TPI inh: counter-screen for M. tuberculosis FBA inhibitors: GDH-TPI coupled enzymes | GDH-TPI coupled enzyme counterscreen, NADH absorbance | inhibition, % at 4.8 µM | 360,000 compounds, 1.2% hits | AID 588335; in the data active = inhibition above about 30%
BoNT F protease: BoNT F light chain protease inhibition; Multiplex microsphere protease cleavage assay, flow cytometry; inhibition, % at 10 µM; 360,000 compounds, 0.22% hits; in the data active = inhibition above about 35%, passing the limit was not always enough; inconclusive = no clear call, values can overlap the other calls
Bead autofluor: counter-screen for toxin protease inhibitors: compound fluorescence; AID 624483; 360,000 compounds, 3.1% hits; compound autofluorescence counterscreen, microsphere flow cytometry; hits give high values; fluorescence intensity (test concentration not listed); in the data active = fluorescence intensity above about 16000; inconclusive = no clear call, values can overlap the other calls
Anthrax LF prot: inhibitors of Bacillus anthracis lethal factor protease; inhibition, % at 10 µM; multiplex microsphere protease cleavage assay, LF; AID 588501; 360,000 compounds, 0.12% hits
BoNT A protease: BoNT A light chain protease inhibition; multiplex microsphere protease substrate cleavage, flow cytometry; inhibition, % at 10 µM; 360,000 compounds, 0.17% hits; AID 588499
Mtb FBA inh: inhibits M. tuberculosis FBA enzyme; purified M. tuberculosis FBA, fluorescence read-out; inhibition, % at 1 µM; 360,000 compounds, 2.3% hits; AID 588726; in the data active = inhibition above about 27%
Hits are given with their value; 0 = inactive; ? = inconclusive; - = no result shown. An excerpt weighted towards active compounds, which were near 6.7% of everything screened. Cut-off read from the data, not from the text of the source, unless noted: active = inhibition above about 30%; inconclusive = no clear call, values can overlap the other calls; inactive = below that.

SMILES	GDH-TPI inh	BoNT F protease	Bead autofluor	Anthrax LF prot	BoNT A protease	Mtb FBA inh
O=C(N/N=C/c1ccc([N+](=O)[O-])o1)c1ccccc1NS(=O)(=O)c1cccs1	32	0	?	0	0	0
COc1cccc2cc(C(=O)CC3(O)C(=O)N(Cc4ccccc4)c4ccccc43)c(=O)oc12 (stereo not drawn)	0	0	20419	0	0	0
O=C(O)c1cccc(Nc2nc(N3CCOCC3)nc(N3CCOCC3)n2)c1	0	0	22856	0	0	0
CN(C(=O)CCN1CCCO1)C1CCCN(Cc2ccccc2F)C1 (stereo not drawn)	0	-	-	-	-	0
CCOC(=O)C1=C(C)Nc2nnnn2C1c1ccccc1Cl (stereo not drawn)	0	0	0	0	0	0
COc1ccc2c(CC(=O)N[C@@H](Cc3ccccc3)C(=O)O)cc(=O)oc2c1C	0	0	0	0	0	148.7
Cc1cccn2cc(CNc3ccccc3)nc12	0	0	20732	0	0	0
Cc1ccnc(N2CCCC(C(=O)Nc3nnc(C)s3)C2)n1 (stereo not drawn)	0	0	0	0	0	0
Cc1ccc(OCCn2cc(/C(N)=N/O)c3ccccc32)cc1C	0	0	17016	0	0	0
O=C(Nc1nnc(SCc2ccccc2Cl)s1)C1COc2ccccc2O1 (stereo not drawn)	0	0	0	0	0	0
CCSC1=C(C#N)C2(CCCCC2)C(C#N)C(=O)N1 (stereo not drawn)	0	0	20210	0	?	0
CC(=O)NC(=S)Nc1ccc(NC(=S)NC(=O)/C=C/c2ccco2)cc1	0	?	0	0	0	0
COc1ccc(/C=N/NC(=S)Nc2cccc(C(=O)O)c2)cc1	0	0	0	0	0	0
O=C(NCC1CCCO1)c1ccc2c(c1)N(Cc1ccc(F)cc1)CCS2 (stereo not drawn)	0	0	0	0	0	119
COc1ccc(C(=O)/C=C/c2ccc3c(c2)OCCO3)cc1	36.0	?	0	0	0	0
Cc1ccccc1OCC(O)CN1CCC(C)CC1 (stereo not drawn)	0	0	0	0	0	0
Oc1ccc(C=NCC2COc3ccccc3O2)cc1 (stereo not drawn)	0	0	20126	0	0	0
COc1cccc(/C=C/c2ccc3cccc(O)c3n2)c1OC	0	?	0	0	0	0
CCSc1oc(-c2ccccc2)nc1S(=O)(=O)c1ccccc1	0	0	0	0	0	0
CCOC(=O)C(C)n1cnc2c(nnn2Cc2ccc(Cl)cc2)c1=O (stereo not drawn)	0	0	0	0	0	0
CCOC(=O)c1c(C)c(C(=O)NCc2cccs2)c(C)n1CC	0	0	20405	0	0	0
CCOC(=O)c1[nH]c2ccc(C)cc2c1N	0	0	22785	0	0	0
Cc1cc(N/N=C/c2ccco2)c2ccccc2n1	0	0	0	0	0	0
Cn1cccc1C(=O)NCC1COc2ccccc2O1 (stereo not drawn)	0	0	0	0	0	0
CC(=O)c1cccc(S(=O)(=O)Nc2ccc(N3CCOCC3)cc2)c1	0	0	0	0	0	0
SMILES	GDH-TPI inh	BoNT F protease	Bead autofluor	Anthrax LF prot	BoNT A protease	Mtb FBA inh
COc1ccc(CNC(=O)/C=C/c2cc([N+](=O)[O-])ccc2OC(F)F)cc1OC	0	0	18771	0	?	0
CCN(CC)C(=S)SC1=CCS(=O)(=O)C1	0	0	0	0	0	0
CCCCC(=O)Nc1cccc(NC(=O)c2ccccc2Br)c1	0	0	20490	0	0	0
Cc1ccc(S(=O)(=O)NCCC(=O)Nc2ccc(Cl)cc2C(=O)c2ccccc2)cc1	0	0	0	0	0	0
CCN1C(=O)[C@@H]2[C@@H](c3ccc(SC4CCCCC4)cc3)N3CCC[C@@]3(C(=O)OC)[C@@H]2C1=O	0	0	0	0	0	0
O=C(Nc1nccc(-c2cccs2)n1)c1ccccc1Cl	0	0	19543	0	0	0
Cc1nnc(N2CCCC(C(=O)NCc3ccc(OC(C)C)cc3)C2)c2nn(-c3ccccc3)c(C)c12 (stereo not drawn)	0	0	24028	0	0	0
CCOc1cc(C(=O)OCC(=O)Nc2c(C)cccc2C)ccc1OCC(=O)N1CCOCC1	0	0	0	0	0	0
Cc1cc(Nc2nc3ccccc3nc2Cl)n(-c2ccc([N+](=O)[O-])cc2)n1	0	0	0	0	0	0
CCCNS(=O)(=O)c1ccc(OCC(=O)OC)cc1	0	0	24397	0	0	0
CC1(C)Cc2nc3n[nH]c(N)c3cc2CO1	0	0	24639	0	0	0
CSc1ccc(/C=N/Nc2nc(C)cc(=O)[nH]2)cc1	0	0	0	0	0	0
O=C1NC(=O)C2(Cc3ccccc3N3CCCC32)C(=O)N1Cc1ccccc1 (stereo not drawn)	0	0	19390	0	?	0
CN(C(=O)CSc1nc2ccc([N+](=O)[O-])cc2s1)C1CCS(=O)(=O)C1 (stereo not drawn)	34.2	0	0	0	0	0
COc1cc(/C=N/NC(=O)c2cc(C3CC3)[nH]n2)ccc1O	44	0	0	0	0	0
COc1cc(N2Cc3ccccc3C2)ccc1C=O	33.6	?	0	0	0	0
CO/N=C/C(=N\Nc1ccccc1)C(=O)c1ccccc1	0	0	0	0	0	0
Clc1ccc2c(c1)[C@H]1OCC[C@H]1[C@@H](c1ccco1)N2	0	0	0	0	0	38.2
Cn1cc(Cl)c(C(=O)NNC(=S)NCc2ccco2)n1	0	0	0	0	0	0
CC(C)OCCCn1c(=S)[nH]c2ccc(N3CCOCC3)cc2c1=O	0	0	20555	0	0	0
O=[N+]([O-])c1ccc(Oc2cccnc2)c([N+](=O)[O-])c1	0	0	0	0	0	0
COc1cccc(CNn2c(-c3cccc(C)c3)nc3ccccc3c2=O)c1	0	0	0	0	0	0
CCOC(=O)c1cnn(-c2ccc(C)cc2)c1N	0	?	0	0	0	0
Clc1ccc2nc3ccccn3c2c1	0	0	0	0	0	178
Cc1ccc2c(c1C)NC(=O)C2(O)CC(=O)c1ccc2c(c1)OCO2 (stereo not drawn)	0	0	16395	0	?	0
SMILES	GDH-TPI inh	BoNT F protease	Bead autofluor	Anthrax LF prot	BoNT A protease	Mtb FBA inh
CCOC(=O)C1(CCc2ccccc2)CCN(C(=O)c2ccoc2)CC1	0	0	0	0	0	0
CCCCOC(=O)c1ccc(NC(=O)C(=O)NCCN(CC)CC)cc1	0	?	0	0	0	0
COc1ccccc1NC(=O)c1ccc(S(=O)(=O)N(C)C)cc1	0	0	0	0	0	0
CCN(CC)c1ccc(C=C2C(=O)OC(C)(C(C)(C)C)OC2=O)cc1 (stereo not drawn)	36	0	0	0	0	0
O=C(COc1cccc(Br)c1)Nc1ccc(Cl)c(S(=O)(=O)N2CCOCC2)c1	0	0	0	0	0	0
COC(=O)c1ccc(CNC(=O)/C=C/c2cc([N+](=O)[O-])ccc2OC(F)F)cc1	0	0	19547	0	0	0
